# Source: paper PMC4336329 (PLoS ONE, 2015)
# The whole screen tested about 310,000 compounds, of which about 14,000 (4.5%) showed an effect of 50% or more. Effects have a minus sign here. Shown is part of a subset that was picked to be rich in strong results.
# Target: human ether-à-go-go-related gene (hERG) potassium channel (human, UniProt Q12809)
# Test: primary screen, population patch clamp on CHO cells stably expressing hERG; higher = less effect of the substance
# 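Also: peak tail current of the secondary pulse compared with the same well before compound.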
# human ether-à-go-go-related gene (hERG) potassium channel, sequence (Q12809 whole entry, looked up): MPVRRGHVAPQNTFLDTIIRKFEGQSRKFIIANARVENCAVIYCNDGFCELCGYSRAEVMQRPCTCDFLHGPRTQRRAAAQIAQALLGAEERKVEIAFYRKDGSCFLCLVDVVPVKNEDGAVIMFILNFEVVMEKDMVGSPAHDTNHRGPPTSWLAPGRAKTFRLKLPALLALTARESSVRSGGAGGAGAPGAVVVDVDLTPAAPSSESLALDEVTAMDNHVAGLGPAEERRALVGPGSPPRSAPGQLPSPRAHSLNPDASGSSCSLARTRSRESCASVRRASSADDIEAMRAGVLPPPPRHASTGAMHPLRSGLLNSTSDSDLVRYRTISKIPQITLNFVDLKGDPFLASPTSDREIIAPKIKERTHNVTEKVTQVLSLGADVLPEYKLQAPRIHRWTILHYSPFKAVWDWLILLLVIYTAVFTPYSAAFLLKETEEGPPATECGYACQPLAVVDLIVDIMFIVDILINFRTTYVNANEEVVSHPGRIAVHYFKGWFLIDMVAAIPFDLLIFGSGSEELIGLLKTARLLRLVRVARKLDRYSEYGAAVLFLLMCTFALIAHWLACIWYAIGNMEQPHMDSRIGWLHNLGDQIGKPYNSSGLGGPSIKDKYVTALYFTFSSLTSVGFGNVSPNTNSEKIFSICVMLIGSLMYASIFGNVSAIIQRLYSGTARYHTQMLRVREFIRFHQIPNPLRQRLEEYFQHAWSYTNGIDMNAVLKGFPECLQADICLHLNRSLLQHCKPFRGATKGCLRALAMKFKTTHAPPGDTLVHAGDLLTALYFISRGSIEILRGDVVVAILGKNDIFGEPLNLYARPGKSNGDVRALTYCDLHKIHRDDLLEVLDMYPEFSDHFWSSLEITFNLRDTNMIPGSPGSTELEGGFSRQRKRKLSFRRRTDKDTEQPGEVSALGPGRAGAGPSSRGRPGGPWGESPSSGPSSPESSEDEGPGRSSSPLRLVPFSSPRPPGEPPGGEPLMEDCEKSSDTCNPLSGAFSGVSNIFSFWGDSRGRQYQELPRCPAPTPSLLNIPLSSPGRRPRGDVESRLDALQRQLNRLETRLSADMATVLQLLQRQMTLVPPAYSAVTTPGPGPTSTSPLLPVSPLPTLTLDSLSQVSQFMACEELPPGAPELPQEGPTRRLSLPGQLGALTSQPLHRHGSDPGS
row,Compound,"hERG current change (%, negative = inhibition) at 10uM [%]"
1,Cc1nnc2ccc(-c3ccc(NS(C)(=O)=O)cc3)nn12,-16
2,O=C(CNC(=O)c1cccs1)NCC(=O)OCc1ccc(Cl)cc1,-17.5
3,Cn1cc(CN2CCCC(CNC(=O)c3ccc4c(c3)OCO4)C2)c2ccccc21 (centres unmarked),-43.6
4,O=C(CNC(=O)Cc1cccc2ccccc12)NCc1ccccc1F,14.8
5,O=C(NCC(=O)N1CCN(S(=O)(=O)/C=C/c2ccccc2)CC1)c1ccc(Cl)cc1,-23.1
6,O=C1OC(c2ccc(Cl)cc2)=C/C1=C/c1cccnc1,23.3
7,CCOC(=O)c1c(C)[nH]c(C(=O)COC(=O)c2ccccn2)c1C,-17
8,CCOC(=O)C1CCN(CC(O)COc2ccc(C(C)(C)C)cc2)CC1.Cl (centres unmarked),-70.4
9,CCCN(CCC)CCCNC(=O)CN1C(=O)CSc2ccc(S(=O)(=O)N3CCOCC3)cc21,20.2
10,Cc1ccc(C(=O)N/C(=C\c2ccc(-c3ccc([N+](=O)[O-])cc3)o2)C(=O)NC2CCS(=O)(=O)C2)cc1 (centres unmarked),-28.2
11,CCC(C)N(C)Cc1cccc(C2(O)CCN(S(=O)(=O)c3ccc(F)cc3)CC2)c1 (centres unmarked),-69.3
12,CCOC(=O)c1c(C)[nH]c(C(=O)N2CCCC(C(=O)c3cccc(OC)c3)C2)c1C (centres unmarked),-8.55
13,O=C(Cn1c(N2CCN(C/C=C/c3ccccc3)CC2)nc2ccccc21)c1ccccc1,-51.2
14,COc1cccc(CNC(=O)CCC2CCCN(c3cc(C)nc(N4CCCC4)n3)C2)c1 (centres unmarked),-75
15,Cn1c(=O)[nH]c(=O)c2c1nc(Br)n2CCSc1nc2ccccc2o1,-1.02
16,CC(C)N(N=Nc1ccc([N+](=O)[O-])cc1)C(C)C,8.18
17,Cc1ccc2c(c1)N(C)/C(=C/c1cccc[n+]1C)S2.[I-],-47.5
18,Cc1ccc(OCc2cc(C(=O)NCC(C)(C)N3CCOCC3)no2)cc1C,-45.8
19,CCOC(=O)[C@@H]1[C@H]2COc3ccccc3[C@@H]2N2C(=O)N(c3ccccc3)C(=O)[C@@]12C,11.4
20,O=C(COC(=O)c1ccccc1O)Nc1cc([N+](=O)[O-])ccc1Cl,-21.5
21,CN(C)C(=O)Cn1cnc2c(cnn2-c2ccc(F)cc2)c1=O,-2.06
22,Cc1cc(N2CCN(c3ccccc3)CC2)n2cc(-c3ccccc3)nc2n1,-75.3
23,Cc1ccc(NC(=O)CN(C)C(=S)NC2CC2)cc1,16.4
24,CCc1ccccc1NC(=S)N(Cc1cccnc1)Cc1ccco1,-18.8
25,CCn1c(SCc2ccc(OC)cc2)nnc1-c1ccncc1,-18.9
26,COc1cccc(C(=O)C2CCCN(Cc3ccccn3)C2)c1 (centres unmarked),-26
